Source: PubChem BioAssay
For some of these results: Entries with a potency or affinity are not part of this list. Activity calls are given as the source filed them. No stated cut-off is given here; in the data, active means parasite load remaining mostly below about 12% (no sharp cut-off); inactive means mostly above about 10%. Peptide text beside a SMILES is read from it.

Assays:
[1] = blockers of polyQ-driven CASP3 activation – cell-based (AID 1583); settings: polyglutamine-induced caspase-3 activation, cell assay; stronger effect = higher value;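 tested at 10 µM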
[2] = yeast 75Q aggregation reduction – 75Q-TubU reporter (AID 1593); settings: Yeast 75Q polyglutamine aggregation reporter
[3] = restoration of touch response, mutant HTT neurons – whole organism, C. elegans mechanosensory neurons, N-terminal huntingtin (AID 1599); settings: C. elegans polyQ-huntingtin mechanosensory neurons, stronger effect = higher value
[4] = blockers of cytochrome c efflux from mitochondria – biochemical, purified mitochondria (AID 1603); settings: stronger effect = lower value;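 further: mouse liver mitochondria challenged with calcium chloride; signal normalized to the plate average as 100%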
[5] = polyglutamine aggregate formation blockers (AID 1604); settings: polyglutamine-induced protein aggregation inhibition assay; stronger effect = higher value; tested at 2.5 µM
[6] = glutamate transport activators, MN-1 cells, MN-1 cell line (AID 1612); settings: MN-1 motor neuron cells, stronger effect = higher value;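 further: tested at 1 µM final; 0% = mean of DMSO vehicle wells on each plate; positive means more glutamate uptake than control and negative means less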
[7] = GFP-Q80 aggregate reduction, neuronal-like cells, cell-based, NGF-treated PC12, GFPQ80 (AID 1614); settings: PC12 NGF-treated GFP-polyQ80 inclusion reduction;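 further: lower means fewer inclusions and 0 means no inclusions at all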
[8] = 75Q-TubH aggregate inhibition, S. cerevisiae, yeast (AID 1616); settings: S. cerevisiae 75Q-TubH polyglutamine aggregation suppression; stronger effect = higher value
[9] = P. berghei load reduction in hepatocytes – cell-based, HepG2, luciferase luminescence, HepG2 viability, primary screen (AID 624349);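 further: 100% = mean of DMSO negative control wells on the same plate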; settings: P. berghei liver stage in HepG2, luciferase luminescence, concentration not given here; parasite load remaining: stronger effect = lower value; viability: measured here: HepG2 viability without parasites

Compound | inhibition [1] [%] | score [2] | rescue above control [3] | cytochrome c release ratio [4] | inhibition of aggregation [5] [%] | glutamate uptake change [6] [%] | inclusion score [7] | aggregation suppression score [8] | parasite load remaining [9] | viability [9] [%]
CO/N=C(\C(=O)NC1C(=O)N2C(C(=O)O)=C(CSc3nc(=O)c(O)nn3C)CS[C@H]12)c1csc(N)n1 (some centres not stated) | 3.84 | 1.38 | -0.56 | 1.14 | 62.1 | 15.4 | 2 | 1.05 | – | –
COC(=O)/C(=C1\OC(=O)C(c2ccccc2)C1=O)c1ccccc1 (configuration not stated) | -4.2 | 0.04 | 9.72 | 2.13 | 31.4 | 6.01 | 2 | 0.0212 | – | –
CC1(C)O[C@@H]2CC3C4CCC5=CC(=O)CCC5(C)C4(F)C(O)CC3(C)[C@]2(C(=O)CCl)O1 (some centres not stated) | -34.5 | 1.26 | -3.98 | 1.36 | 79.5 | 12.8 | 2 | 1.1 | 190% (inactive) | 88.4
Cc1cc(Nc2ccccc2C(=O)O)ccc1Cl | -21.2 | -0.11 | -9.28 | 4.31 | 77.8 | -15.3 | 1 | -0.491 | – | –
CCN(CCCc1ccccc1)CCCc1ccccc1 (tested in a mixture with another compound) | 13.3 | 1.17 | -6.75 | 0.86 | 31.7 | 20.1 | 2 | 1.65 | – | –
CC12CC[C@@H]3c4ccc(O)cc4CCC3[C@@H]1CCC2=O (some centres not stated) | -0.88 | 0.11 | 10.3 | 0.91 | 62 | -29 | 2 | 0.566 | – | –
Nc1ncnc2c1ncn2C1OC(CO)[C@H](O)C1O (some centres not stated) | -97.3 | 1.18 | -9.49 | 1.64 | 80.6 | 3.91 | 2 | 1.96 | – | –
NCCNC(=O)c1ccc(Cl)cc1 | -45.7 | 1.23 | -2.85 | 1.14 | 66.7 | 11.9 | 2 | 1.48 | – | –
OCc1cc2c(cn1)[nH]c1ccccc12 | 15.8 | 0.82 | 10.8 | 0.58 | -1.27 | 17.8 | 2 | 1.28 | – | –
CC(=O)[C@H]1CCC2C3CC=C4C[C@@H](O)CC[C@]4(C)C3CC[C@@]21C (some centres not stated) | 19.7 | 0.01 | -2.78 | 1.03 | 66.7 | -1.9 | 2 | 0.0851 | 85.1% (inactive) | 69.9
NCCCCC(N)C(=O)NC(Cc1c[nH]c2ccccc12)C(=O)NC(CCCCN)C(=O)O (stereo not drawn) (H-Lys-Trp-Lys-OH; configuration not given here) | 5.19 | 1.32 | 22.9 | 0.99 | 83.9 | 46.5 | 2 | 1.18 | – | –
CC(N)C(O)c1cccc(O)c1 (configuration not stated) | -31.9 | 1.32 | 2.5 | 0.89 | 91.7 | -5.75 | 2 | 1.46 | 141% (inactive) | 88.5
CC(=O)OCC(=O)[C@@]12OC(C)(C)O[C@@H]1C[C@H]1C3C[C@H](F)C4=CC(=O)C=CC4(C)[C@@]3(F)[C@@H](O)C[C@@]12C (some centres not stated) | -2.33 | 1.28 | 14.3 | 0.88 | 85.9 | 13.8 | 2 | 0.953 | – | –
CC(CNC(=O)c1ccccc1)C(=O)OCC(=O)[C@@]12OC(C)(C)O[C@@H]1CC1C3CCC4=CC(=O)C=C[C@]4(C)[C@@]3(F)[C@@H](O)C[C@@]12C (some centres not stated) | -1.62 | 1.01 | 13.9 | 0.92 | 100 | 4.01 | 2.5 | 1.21 | – | –
CCC(=O)O[C@@H](O[P@](=O)(CCCCc1ccccc1)CC(=O)N1C[C@H](C2CCCCC2)C[C@H]1C(=O)O)C(C)C | 5.65 | 0.97 | 2.83 | 0.8 | 47.1 | 4.48 | 2 | 0.527 | – | –
CCC(=O)c1ccc2c(c1)N(CC(C)N(C)C)c1ccccc1S2 (configuration not stated) | -29.2 | 1.17 | 1.64 | 1.13 | 69.7 | -2.12 | – | 1.33 | – | –
NC[C@@H]1O[C@H](OC2[C@@H](O)[C@H](O[C@@H]3[C@H](N)[C@@H](O)C[C@H](N)[C@H]3O[C@H]3O[C@H](CO)[C@@H](O)[C@H](O)[C@H]3N)O[C@@H]2CO)[C@H](N)[C@@H](O)[C@@H]1O (some centres not stated) | 25.1 | 0.88 | -2.53 | 1.33 | 16.8 | 21.4 | 2 | 0.564 | – | –
CC(=O)Oc1ccc2c(c1)CCC1C2CCC2(C)C(=O)CCC12 (configuration not stated) | 10.5 | -0.03 | -10.4 | 0.81 | 85.9 | -16 | 2 | 0.169 | – | –
CC(C)CC1NC(=O)CNC1=O (configuration not stated) | 8.98 | 1.33 | -6.28 | 1.01 | -30.2 | -1.97 | 2 | 0.832 | – | –
